Experimental data taken from PubChem BioAssay AID1159580 (chemical genetic matrix, 2015).
Hit rate of the full screen: of about 5,500 compounds, about 2,000 (36%) were called active. About 18% were inconclusive and are not listed. This is one part of the list. Unmarked numbers belong to inactive results. No stated cut-off is given here; in the data, active means normalized growth mostly below about 0.91 (no sharp cut-off); inconclusive means no clear call, values can overlap the other calls; inactive means mostly above about 0.92.

Experiment: chemical genetic growth profiling, strain panel (AID 1159580);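 further: tested at 20 µM; growth read once vehicle control cultures reached saturation at 30 °C; 1 = growth at the plate median or of vehicle wells; lower values mean less growth of the strain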
Conditions: S. cerevisiae deletion strains, growth OD

O=C(/C=C/c1ccccc1)c1ccc(O[C@@H]2O[C@H](CO)[C@@H](O)[C@H](O)[C@H]2O)cc1O
normalized growth (locus YJR075W, strain HOC1, hits give low values): 0.913
normalized growth (locus YKL009W, strain mrt4, hits give low values): 0.906
normalized growth (locus YKL068W, hits give low values): 0.905 (active)
normalized growth (locus YKL085W, strain MDH1 (second series), hits give low values): 0.902 (active)
normalized growth (locus YKL085W, strain MDH1, hits give low values): 0.902 (active)
normalized growth (locus YKL160W, strain elf1, hits give low values): 0.911
normalized growth (locus YKL190W, strain CNB1, hits give low values): 0.934
normalized growth (locus YKR001C, strain vps1, hits give low values): 0.819 (active)
normalized growth (locus YKR026C, strain gcn3, hits give low values): 0.933
normalized growth (locus YKR091W, strain srl3, hits give low values): 0.938
normalized growth (locus YLL001W, strain dnm1, hits give low values): 0.896 (active)
normalized growth (locus YLL026W, hits give low values): 0.924 (active)
normalized growth (locus YLL041C, strain sdh2, hits give low values): 0.937
normalized growth (locus YLR027C, strain aat2, hits give low values): 0.937
normalized growth (locus YLR039C, strain RIC1, hits give low values): 0.918
normalized growth (locus YLR058C, strain SHM2, hits give low values): 0.93
normalized growth (locus YLR102C, strain apc9, hits give low values): 0.891 (active)
normalized growth (locus YLR113W, strain HOG1, hits give low values): 0.937
normalized growth (locus YLR221C, strain rsa3, hits give low values): 0.934
normalized growth (locus YLR258W, strain gsy2, hits give low values): 0.916
normalized growth (locus YLR262C, strain YPT6 (second series), hits give low values): 0.911
normalized growth (locus YLR262C, strain YPT6, hits give low values): 0.949
normalized growth (locus YLR268W, strain sec22, hits give low values): 0.88 (active)
normalized growth (locus YLR320W, strain mms22, hits give low values): 0.894
normalized growth (locus YLR330W, strain CHS5, hits give low values): 0.904 (active)
normalized growth (locus YLR342W, strain FKS1 (second series), hits give low values): 0.767 (active)
normalized growth (locus YLR342W, strain FKS1, hits give low values): 0.865 (active)
normalized growth (locus YLR357W, strain rsc2, hits give low values): 0.929
normalized growth (locus YLR370C, strain arc18, hits give low values): 0.91 (active)
normalized growth (locus YLR371W, strain rom2, hits give low values): 0.756 (active)
normalized growth (locus YLR384C, strain iki3, hits give low values): 0.907 (active)
normalized growth (locus YLR418C, strain cdc73, hits give low values): 0.739 (active)
normalized growth (locus YML016C, strain PPZ1, hits give low values): 0.909 (active)
normalized growth (locus YML032C, strain rad52, hits give low values): 0.916
normalized growth (locus YML120C, strain ndi1, hits give low values): 0.933
normalized growth (locus YML124C, strain tub3, hits give low values): 0.897 (active)
normalized growth (locus YMR058W, strain fet3, hits give low values): 0.931
normalized growth (locus YMR078C, strain ctf18, hits give low values): 0.9 (active)
normalized growth (locus YMR125W, strain sto1, hits give low values): 0.938
normalized growth (locus YMR129W, hits give low values): 0.91 (active)
normalized growth (locus YMR205C, strain PFK2, hits give low values): 0.922
normalized growth (locus YMR223W, strain ubp8, hits give low values): 0.877 (active)
normalized growth (locus YMR231W, strain pep5, hits give low values): 0.947
normalized growth (locus YMR307W, strain GAS1, hits give low values): 0.692
normalized growth (locus YNL067W, strain RPL9B, hits give low values): 0.945
normalized growth (locus YNL071W, strain lat1, hits give low values): 0.942
normalized growth (locus YNL183C, strain NPR1, hits give low values): 0.911
normalized growth (locus YNL209W, strain ssb2, hits give low values): 0.937
normalized growth (locus YNL233W, strain BNI4, hits give low values): 0.877
normalized growth (locus YNL248C, strain rpa49, hits give low values): 0.896
normalized growth (locus YNL250W, strain rad50, hits give low values): 0.892 (active)
normalized growth (locus YNL271C, strain bni1, hits give low values): 0.858 (active)
normalized growth (locus YNL298W, strain CLA4, hits give low values): 0.884 (active)
normalized growth (locus YNL307C, strain MCK1, hits give low values): 0.887 (active)
normalized growth (locus YNL322C, strain KRE1 (second series), hits give low values): 0.921
normalized growth (locus YNL322C, strain KRE1, hits give low values): 0.936
normalized growth (locus YNR049C, strain mso1, hits give low values): 0.919
normalized growth (locus YNR052C, strain pop2, hits give low values): 0.92
normalized growth (locus YOL006C, strain TOP1, hits give low values): 0.879
normalized growth (locus YOL012C, strain htz1): 1.32
normalized growth (locus YOL147C, strain pex11, hits give low values): 0.903 (active)
normalized growth (locus YOR001W, strain rrp6, hits give low values): 0.953
normalized growth (locus YOR061W, strain CKA2, hits give low values): 0.933
normalized growth (locus YOR069W, strain VPS5, hits give low values): 0.917 (active)
normalized growth (locus YOR070C, strain gyp1, hits give low values): 0.93
normalized growth (locus YOR080W, strain dia2, hits give low values): 0.948
normalized growth (locus YOR083W, strain WHI5, hits give low values): 0.859 (active)
normalized growth (locus YOR106W, strain vam3, hits give low values): 0.9
normalized growth (locus YOR136W, strain idh2, hits give low values): 0.912 (active)
normalized growth (locus YOR144C, strain elg1, hits give low values): 0.886 (active)
normalized growth (locus YOR184W, strain ser1, hits give low values): 0.864 (active)
normalized growth (locus YOR231W, strain MKK1, hits give low values): 0.952
normalized growth (locus YOR265W, strain rbl2, hits give low values): 0.926 (active)
normalized growth (locus YOR270C, strain vph1, hits give low values): 0.925
normalized growth (locus YOR290C, strain snf2, hits give low values): 0.941
normalized growth (locus YOR316C, strain cot1, hits give low values): 0.9 (active)
normalized growth (locus YPL051W, strain arl3, hits give low values): 0.931
normalized growth (locus YPL055C, strain LGE1, hits give low values): 0.901
normalized growth (locus YPL078C, strain atp4, hits give low values): 0.891 (active)
normalized growth (locus YPL106C, strain sse1, hits give low values): 0.811 (active)
normalized growth (locus YPL240C, strain hsp82, hits give low values): 0.932
normalized growth (locus YPL241C, strain CIN2, hits give low values): 0.916 (active)
normalized growth (locus YPL256C, strain CLN2, hits give low values): 0.889
normalized growth (locus YPR119W, strain clb2, hits give low values): 0.885 (active)
normalized growth (locus YPR141C, strain kar3, hits give low values): 0.877 (active)
normalized growth (locus YPR163C, strain tif3, hits give low values): 0.899 (active)
normalized growth (locus YPR167C, strain met16, hits give low values): 0.916 (active)
normalized growth (strain wtn01, hits give low values): 0.859 (active)
